High-throughput results from PubChem BioAssay.
Hits are enriched below; roughly 32% of the tested compounds scored in any of these assays.
CYP2C9 act = activators of human CYP2C9; P11712; recombinant CYP2C9, luciferin-H conversion, luminescence; stronger effect = higher value; factor 1 = untreated enzyme, 0 = blocked; activation factor at 5 µM; 96,000 tested, 1.4% active;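 active = activation factor of 2 or more for CYP2C9 at a 5 µM dose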;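 note: 0 = sulfaphenazole-blocked wells and 1 = vehicle-only wells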
Target sequence (P11712 whole entry, looked up): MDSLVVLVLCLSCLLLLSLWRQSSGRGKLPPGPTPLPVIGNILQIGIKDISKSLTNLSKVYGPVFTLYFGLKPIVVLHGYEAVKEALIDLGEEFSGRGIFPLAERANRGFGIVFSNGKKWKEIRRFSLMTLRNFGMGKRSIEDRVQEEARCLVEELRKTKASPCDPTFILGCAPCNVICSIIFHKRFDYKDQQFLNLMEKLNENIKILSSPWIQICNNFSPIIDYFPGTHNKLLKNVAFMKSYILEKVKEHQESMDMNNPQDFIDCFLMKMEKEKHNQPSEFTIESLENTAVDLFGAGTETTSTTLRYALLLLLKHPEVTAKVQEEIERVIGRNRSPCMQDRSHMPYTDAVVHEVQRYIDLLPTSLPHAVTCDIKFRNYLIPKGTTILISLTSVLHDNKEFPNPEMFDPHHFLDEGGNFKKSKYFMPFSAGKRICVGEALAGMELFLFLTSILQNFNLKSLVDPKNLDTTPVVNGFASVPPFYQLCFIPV
CYP2C19 inhib = inhibitors of human CYP2C19. inhibition, % at 5 µM. 96,000 tested, 21% active. CYP2C19 Supersomes, luciferin-H EGE luminescence, 30 min. P33261;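 active = CYP2C19 inhibition above a set limit at 5 µM in the primary screen, cut at about 50% in these data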;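 note: plate controls were negative control wells for no effect and 2.5 mM tranylcypromine positive control for full effect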
PostGolgi yeast = growth inhibition of a yeast mutant, post-Golgi transport screen; AID 739; inhibition, % at 10 µM; post-Golgi transport phenotypic cell assay; 98,000 tested, 0.9% active;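 note: yeast cells grown in 1536-well plates; yeast grown about 18 h at 30C before absorbance read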
PostGolgi ctrl = yeast control strain growth, post-Golgi counter-screen. efflux-deficient yeast background strain, growth absorbance A615, 16 h. inhibition, % at 10 µM. 98,000 tested, 5% active. AID 738
CYP2C19 activ = increases human CYP2C19 enzyme activity; AID 1025; P33261; 96,000 tested, under 10 active; recombinant CYP2C19, luciferin-H EGE luminescence; stronger effect = higher value; 0 = fully inhibited enzyme, 1 = untreated enzyme; activation factor at 5 µM;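 active = activation factor of at least 2 at 5 µM in the primary screen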;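 note: 0 = wells with 2.5 mM tranylcypromine and 1 = vehicle-only wells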
CYP2C9 inhib = inhibitors of human CYP2C9. CYP2C9 Supersomes, luciferin-H conversion, luminescence. P11712. 96,000 tested, 20% active. inhibition, % at 5 µM. AID 777;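 active = blocking of liver enzyme CYP2C9 beyond about 50% at 5 µM, limit read from the data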
* hit, by the source's call; . = no result given. Cut-off read from the data, not from the text of the source, unless noted: active = inhibition above about 30%; inactive = the rest.

SMILES | CYP2C9 act | CYP2C19 inhib | PostGolgi yeast | PostGolgi ctrl | CYP2C19 activ | CYP2C9 inhib
CC(c1ccc(Cl)cc1)n1c(-c2ccc3ccccc3n2)n[nH]c1=S (centres undefined) | 0.8 | 7 | 3 | 55* | 0.9 | 15
CCCCSc1nc(O)c(C2OC(=O)c3c2ccc(OC)c3OC)c(=O)n1-c1ccccc1 (centres undefined) | 0.9 | 4 | -5 | 7 | 1 | 14
C/C(Cn1nnc([N+](=O)[O-])n1)=N\NC(=O)c1cccc(Cl)c1 | 0.9 | 6 | 1 | 2 | 0.9 | 6
CCN(CC(=O)Nc1c(C(=O)OC)[nH]c2ccc(C)cc12)c1ccc2c(c1)OCO2 | 0.4 | 23 | -2 | 53* | 0.8 | 62*
Cc1ccc(S(=O)(=O)c2nc(-c3ccco3)oc2SCC(=O)NCC2CCCO2)cc1 (centres undefined) | 1 | 26 | -6 | 4 | 0.7 | 1
COCCSc1ccccc1C(=O)NCc1ccc2c(c1)OCO2 | 0.8 | 48 | 12 | 16 | 0.5 | 24
N#CCCN1CCN(C(=S)c2ccc(-c3ccc(Cl)cc3)o2)CC1 | 0.8 | 62* | -7 | 17 | 0.4 | 24
Cn1c(-c2ccccc2)cc(=O)c2ccccc21 | 1 | 23 | -3 | 8 | 0.8 | 3
CC1(C)Cc2ccccc2-c2nc(NCCCO)n(-c3ccccc3)c(=O)c21 | 1 | 18 | 3 | 13 | 0.8 | 5
CCOc1cc(C2C(C#N)=C(N)OC(C)=C2C(C)=O)cc(Br)c1O (centres undefined) | 0.1 | 46 | -7 | -1 | 0.5 | 90*
COc1ccc(NS(=O)(=O)c2c(C)cc(C)cc2C)cc1 | 0.1 | 88* | -3 | 21 | 0.1 | 93*
O=C(NCCCN1CCN(Cc2ccccc2)CC1)c1nnc(Cc2c(F)cccc2Cl)o1 | 0.4 | 34 | -5 | 2 | 0.7 | 56*
O=C(c1noc2c1CCc1ccccc1-2)N1CCc2ccccc2C1 | 1.7 | 60* | 1 | 33* | 0.4 | -74
Cn1cccc1CNC1CCCC1 | 1 | 0 | 6 | -1 | 1 | -3
CCOc1ccc(S(=O)(=O)N(CC(N)=O)c2ccc(C)cc2)cc1 | 0.6 | 71* | 6 | 5 | 0.3 | 41
CC(C)C1N=C2c3ccccc3N=C(SCC#N)N2C1=O (centres undefined) | 1 | -2 | -2 | 11 | 1 | -4
O=C(Nc1ccc2c(c1)OCCO2)C1CCCN(S(=O)(=O)c2cccs2)C1 (centres undefined) | 0.5 | 42 | -10 | 20 | 0.6 | 47
COc1ccc(CN2CCN(C(=O)c3cccs3)CC2)cc1 | 0.9 | 58* | -2 | -9 | 0.4 | 10
C=C1CSc2nc3ccccc3c(=O)n21 | 1.1 | -3 | -4 | 24 | 1 | -7
CCc1nc(SCC(=O)Nc2ccc3c(c2)OCCO3)c2oc3ccccc3c2n1 | 0.5 | 24 | -5 | -10 | 0.8 | 52*
Cc1cccc(C)c1NC(=O)CSc1nnc(-c2ccncc2)n1Cc1ccco1 | 0.3 | 73* | -18 | -3 | 0.3 | 67*
O=C(CN1CCN(c2ccc(F)cc2)CC1)Nc1ccc(-n2cnnn2)cc1 | . | . | 5 | 6 | . | .
CCOC(=O)CSc1nc2ccc(N3CCOCC3)cc2c(=O)n1Cc1ccccc1 | 0.2 | 76* | 1 | 14 | 0.2 | 83*
COc1cccc(OCC(=O)Nc2ccc(OC)c(OC)c2)c1 | 0.9 | 51* | 9 | -2 | 0.5 | 13
Cc1ccc(NC(=S)NC(NC(=O)c2ccccc2C)C(Cl)(Cl)Cl)c(C)c1 (centres undefined) | 0.3 | 15 | 0 | 14 | 0.8 | 73*
SMILES | CYP2C9 act | CYP2C19 inhib | PostGolgi yeast | PostGolgi ctrl | CYP2C19 activ | CYP2C9 inhib
COc1cccc(NC(=O)CNS(=O)(=O)c2ccc3nc(C)sc3c2)c1 | 0.7 | 5 | 11 | 3 | 1 | 35
CCOC(=O)c1ccccc1NC(=O)CSc1nnc(COc2ccccc2C)n1C | 1.3 | 41 | 2 | 38* | 0.6 | -34
Cc1cc(C(=O)CSc2nnc(-c3cccnc3)n2-c2ccccc2)c(C)n1CC1CCCO1 (centres undefined) | 0.8 | 21 | -6 | -3 | 0.8 | 15
N#CC1=C(N)Oc2c(ccc3cccnc23)C1c1cccnc1 (centres undefined) | . | . | 2 | 1 | . | .
CN(C(=O)/C(N=Nc1cccc(C(F)(F)F)c1)=C(\O)C(F)(F)F)c1ccccc1 | 0.2 | 82* | 4 | 38* | 0.2 | 80*
O=C(CNC(=O)c1ccco1)OCC(=O)c1ccc2ccccc2c1 | 1 | -6 | -4 | -3 | 1.1 | 1
N#Cc1cnn(-c2ncnc3sc4c(c23)CCCC4)c1N | 0.1 | 39 | 2 | 7 | 0.6 | 89*
Cn1c(=O)cc(SCC(=O)Nc2ccccn2)c2ccccc21 | 2.5* | -25 | 1 | 6 | 1.3 | -154
Cc1cc(C(=O)NCc2cccs2)no1 | 1 | 1 | -19 | 10 | 1 | -5
O=C(C#Cc1cccc([N+](=O)[O-])c1)c1ccccc1 | 0.8 | 10 | 91* | 64* | 0.9 | 16
O=C(O)CN1C(=O)C2C3C=CC(C3)C2C1=O (centres undefined) | 1.1 | -5 | -2 | 0 | 1 | -12
CC(C)(C)C(=O)Nc1ncc(C(F)(F)F)cc1Cl | 1 | 17 | 0 | 2 | 0.8 | 0
Cn1c(SCC(=O)Nc2ccc3c(c2)OCCO3)nnc1-c1ccccn1 | 1 | -5 | 1 | 17 | 1 | -2
O=C(O)C1C2C=CC(C2)C1C(=O)NCCc1ccncc1 (centres undefined) | 0.8 | 78* | 1 | 1 | 0.2 | 23
CCCS(=O)(=O)N1CCN(c2ccccc2F)CC1 | 0.5 | 68* | -3 | 2 | 0.3 | 47
CCCC(=O)Nc1nc2ccc3nc(C)sc3c2s1 | 1.1 | 1 | 1 | 19 | 1 | -11
CCN(CC)S(=O)(=O)c1ccc(-c2nnc(SCC(=O)N3c4ccccc4CC3C)o2)cc1 (centres undefined) | 1 | -8 | 1 | -12 | 1.1 | 4
CC(=O)Nc1ccc(C(=O)OCC(=O)N(Cc2ccccc2)C(C)(C)C)cc1 | 0.3 | 79* | 12 | 10 | 0.2 | 71*
COC(=O)CCCCCNc1ccc(C(=O)OC)cc1N | 0.8 | 84* | -1 | 2 | 0.2 | 16
Cc1noc(C)c1S(=O)(=O)N1CCN(Cc2ccc3c(c2)OCO3)CC1 | 0.8 | 48 | -9 | 18 | 0.5 | 15
COc1cc2c(cc1NC(=O)CSc1ccc(C)cc1)oc1ccccc12 | 0.5 | 23 | -3 | 4 | 0.8 | 48
OC(CC1CC12c1ccccc1-c1ncccc12)(c1ccccc1)c1ccccc1 (centres undefined) | 0 | 92* | 0 | 45* | 0.1 | 97*
O=C(NC1CC2CCC1C2)C1COc2ccccc2O1 (centres undefined) | 1 | 52* | 0 | 31* | 0.5 | 1
